In test [1] the target is Paired box protein Pax-6 (Homo sapiens) (UniProt P26367). The experiment in a line: ATG_Pax6_CIS: Attagene CIS-FACTORIAL HepG2 Assay for human Paired Box 6 (PAX6) (AID 2282956). The following applies: HepG2 CIS-FACTORIAL PAX6 reporter transcription, RNA readout; actives raise or lower the signal. The procedure, abridged: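 After twenty-four hours of chemical exposure, transfected HepG2 cells are harvested for RNA. Cis-promoter reporter transcripts are amplified, fluorescently labelled and sized by capillary electrophoresis, with gain and loss of signal scored against DMSO.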
Chain of Paired box protein Pax-6 (Homo sapiens) (P26367 whole entry, looked up): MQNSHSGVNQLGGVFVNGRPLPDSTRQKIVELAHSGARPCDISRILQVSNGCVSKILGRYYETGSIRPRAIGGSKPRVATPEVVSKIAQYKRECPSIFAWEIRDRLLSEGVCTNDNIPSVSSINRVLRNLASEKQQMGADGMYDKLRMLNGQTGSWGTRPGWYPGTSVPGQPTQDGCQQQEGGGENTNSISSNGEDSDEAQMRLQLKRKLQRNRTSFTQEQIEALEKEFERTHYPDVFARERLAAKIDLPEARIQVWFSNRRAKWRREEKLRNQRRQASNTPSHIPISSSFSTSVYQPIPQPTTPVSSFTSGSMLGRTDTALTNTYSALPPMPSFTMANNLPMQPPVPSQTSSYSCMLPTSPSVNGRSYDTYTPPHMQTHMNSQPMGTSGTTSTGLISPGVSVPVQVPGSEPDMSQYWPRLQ

Test [2] can be described thus: ATG_PXRE_CIS: Attagene CIS-FACTORIAL HepG2 Assay for human Pregnane X Receptor Element (PXRE) (AID 2282957). The following applies: HepG2 Attagene CIS-FACTORIAL PXRE reporter, mRNA; actives raise or lower the signal. In short, it runs like this:
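Cells: HepG2, transiently transfected reporter units under cis promoter control. Exposure: 24 h. Detection: reporter mRNA via RT-PCR/CE fluorescence; bidirectional fitting, DMSO-referenced.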

Test [3] is described as follows: ATG_PPRE_CIS: Attagene CIS-FACTORIAL HepG2 Assay for human Peroxisome Proliferator-activated Response Element (PPRE) (AID 2282958). The note with it: HepG2 PPRE cis-element reporter, Attagene transcription factor profiling; actives raise or lower the signal. The procedure, abridged: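 In this cell-based multiplex, a PPRE cis element drives a reporter sequence in transiently transfected HepG2 cells. Following 24 h treatment, labeled cDNA amplicons are sized and quantified by capillary electrophoresis, with DMSO defining baseline.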

The nature of test [4]: ATG_RORE_CIS: Attagene CIS-FACTORIAL HepG2 Assay for human RAR-related Orphan Receptor Element (RORE) (AID 2282959). The note with it: HepG2 Attagene cis-factorial RORE reporter, mRNA; actives raise or lower the signal. In short, it runs like this:
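Endogenous factor activity at a cis response element is read as reporter transcript levels in HepG2 cells, 24 h post-dose. Transcripts are quantified by RT-PCR with capillary electrophoresis, and data fitted in both directions against DMSO.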

Test [5] can be described thus: ATG_Sox_CIS: Attagene CIS-FACTORIAL HepG2 Assay for human SRY-box transcription factor (SOX) (AID 2282960). The following applies: HepG2 Attagene cis-factorial SOX reporter, mRNA; actives raise or lower the signal. In short, it runs like this:
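Measures mRNA induction of a SOX1-associated reporter in HepG2 after 24 h dosing. Fluorescently labelled RT-PCR fragments are separated by capillary electrophoresis, and gain or loss relative to DMSO control is fitted.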

In test [6] the target is Transcription factor Sp1 (Homo sapiens) (UniProt P08047). Put plainly: ATG_Sp1_CIS: Attagene CIS-FACTORIAL HepG2 Assay for human Specificity Protein 1 (Sp1) (AID 2282961). The note with it: HepG2 Sp1 cis-reporter transcription, actives raise or lower the signal. In short, it runs like this: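 Cells: HepG2, transiently transfected with cis-regulated multiplexed reporters. Exposure: 24 h. Detection: reporter transcripts amplified, fluorescently labeled, restriction-digested and sized by capillary electrophoresis. Analysis: bidirectional fit relative to DMSO.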
Chain of Transcription factor Sp1 (Homo sapiens) (P08047 whole entry, looked up): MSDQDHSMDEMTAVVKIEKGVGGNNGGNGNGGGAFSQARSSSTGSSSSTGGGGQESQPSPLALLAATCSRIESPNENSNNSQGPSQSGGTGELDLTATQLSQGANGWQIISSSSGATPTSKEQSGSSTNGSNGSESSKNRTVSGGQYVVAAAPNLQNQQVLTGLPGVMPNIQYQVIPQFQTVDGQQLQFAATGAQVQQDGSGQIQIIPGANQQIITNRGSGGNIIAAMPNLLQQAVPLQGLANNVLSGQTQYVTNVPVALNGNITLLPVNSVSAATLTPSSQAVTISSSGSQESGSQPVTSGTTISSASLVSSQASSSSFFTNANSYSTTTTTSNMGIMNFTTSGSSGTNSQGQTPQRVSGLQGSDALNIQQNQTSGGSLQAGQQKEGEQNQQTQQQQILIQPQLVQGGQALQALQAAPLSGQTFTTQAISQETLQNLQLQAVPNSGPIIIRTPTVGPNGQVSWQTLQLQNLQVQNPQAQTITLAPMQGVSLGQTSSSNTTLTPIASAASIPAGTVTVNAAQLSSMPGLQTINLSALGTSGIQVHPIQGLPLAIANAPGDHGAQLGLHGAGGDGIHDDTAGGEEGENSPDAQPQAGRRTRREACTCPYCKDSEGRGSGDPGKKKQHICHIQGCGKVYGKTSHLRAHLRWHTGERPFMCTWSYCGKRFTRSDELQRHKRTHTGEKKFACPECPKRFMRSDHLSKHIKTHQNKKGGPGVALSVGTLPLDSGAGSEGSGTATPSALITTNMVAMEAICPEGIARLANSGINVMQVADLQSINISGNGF

The nature of test [7]: ATG_SREBP_CIS: Attagene CIS-FACTORIAL HepG2 Assay for human Sterol Regulatory Element Binding (SREBP) (AID 2282962). The following applies: HepG2 Attagene cis-factorial SREBP reporter, mRNA; actives raise or lower the signal. In short, it runs like this:
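Twenty-four hours after chemical dosing of transfected HepG2 cultures, reporter RNA was converted to cDNA, amplified, end-labelled with 6-FAM and resolved by capillary electrophoresis. Responses were fitted relative to DMSO.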

The target of test [8] is Signal transducer and activator of transcription 3 (Homo sapiens) (UniProt P40763). Put plainly: ATG_STAT3_CIS: Attagene CIS-FACTORIAL HepG2 Assay for human Signal Transducer and Activator of Transcription 3 (STAT3) (AID 2282963). The note with it: HepG2, Attagene cis-factorial STAT3 reporter transcription; actives raise or lower the signal. In short, it runs like this:
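After a 24 h compound incubation, total RNA from MRTU-transfected HepG2 cells was converted to cDNA and reporter sequences PCR-amplified, labelled and profiled by capillary electrophoresis. Gain and loss of signal were referenced to DMSO.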

Test [9] is described as follows: ATG_TA_CIS: Attagene CIS-FACTORIAL HepG2 Assay for human TA Basal Promoter (AID 2282964). The note with it: HepG2 Attagene CIS-factorial TA basal promoter reporter; actives raise or lower the signal. The procedure, abridged: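 Multiplexed mRNA reporter assay, HepG2, 24 h. Reporter cDNA amplified, 6-FAM primer-extended, HpaI-cut, CE-sized; DMSO = negative control and baseline.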

The nature of test [10]: ATG_TCF_b_cat_CIS: Attagene CIS-FACTORIAL HepG2 Assay for human T-Cell-Factor with beta-catenin (TCF/b-cat) (AID 2282965). The following applies: HepG2 TCF/beta-catenin cis-reporter transcription, actives raise or lower the signal. The procedure, abridged: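 Measured: reporter mRNA in HepG2 transiently transfected with cis-promoter reporter units, 24 h after chemical addition. Fitting was bidirectional, DMSO as negative control.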

The nature of test [11]: ATG_TAL_CIS: Attagene CIS-FACTORIAL HepG2 Assay for human TAL Basal Promoter (AID 2282966).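 Note: background control endpoint measuring basal TAL promoter reporter mRNA not a specific factor.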 The note with it: HepG2 Attagene cis-factorial TAL promoter reporter; actives raise or lower the signal. The procedure, abridged: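 RT-PCR plus capillary electrophoresis quantifies reporter mRNA induction in transiently transfected HepG2 cells after 24 h chemical treatment. DMSO serves as negative control and baseline for bidirectional fitting.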

The nature of test [12]: ATG_TGFb_CIS: Attagene CIS-FACTORIAL HepG2 Assay for human Transforming Growth Factor (TGF) (AID 2282967). The following applies: HepG2 Attagene CIS TGFb reporter, mRNA transcription; actives raise or lower the signal. In short, it runs like this: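 Transcript-level reporter readout: HepG2 transfectants, 24 h exposure, RNA to cDNA, reporter-specific PCR, fluorescent primer extension, capillary sizing against ROX standards. Gain- or loss-of-signal relative to DMSO.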

The nature of test [13]: ATG_VDRE_CIS: Attagene CIS-FACTORIAL HepG2 Assay for human Vitamin D Receptor Element (VDRE) (AID 2282968). The note with it: HepG2 VDRE cis-reporter transcription, actives raise or lower the signal. In short, it runs like this: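 In transiently transfected HepG2 liver cells, gain or loss of reporter mRNA after 24 h exposure is scored relative to DMSO, using fluorescence detection by capillary electrophoresis of RT-PCR products.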

The target of test [14] is Nuclear receptor subfamily 1 group I member 3 (Homo sapiens) (UniProt Q14994). Put plainly: ATG_CAR_TRANS: Attagene TRANS-FACTORIAL HepG2 Assay for human Constitutive Androstane Receptor (CAR) (AID 2282969; active = hit-call score of the fitted dose curve at least 0.9, where 1 is the maximum;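 note: activators raise reporter mRNA above DMSO so AC50 marks induction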). The note with it: HepG2 Attagene TRANS-FACTORIAL CAR reporter. The procedure, abridged: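 Readout is reporter mRNA induction, quantified by fluorescent primer extension and capillary electrophoresis after RT-PCR. Cells were HepG2 transiently carrying chimeric NR-Gal4 constructs with GAL4-UAS reporters, treated for 24 h; activity scored upward from DMSO.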
Chain of Nuclear receptor subfamily 1 group I member 3 (Homo sapiens) (Q14994 whole entry, looked up, the tested form may be a part): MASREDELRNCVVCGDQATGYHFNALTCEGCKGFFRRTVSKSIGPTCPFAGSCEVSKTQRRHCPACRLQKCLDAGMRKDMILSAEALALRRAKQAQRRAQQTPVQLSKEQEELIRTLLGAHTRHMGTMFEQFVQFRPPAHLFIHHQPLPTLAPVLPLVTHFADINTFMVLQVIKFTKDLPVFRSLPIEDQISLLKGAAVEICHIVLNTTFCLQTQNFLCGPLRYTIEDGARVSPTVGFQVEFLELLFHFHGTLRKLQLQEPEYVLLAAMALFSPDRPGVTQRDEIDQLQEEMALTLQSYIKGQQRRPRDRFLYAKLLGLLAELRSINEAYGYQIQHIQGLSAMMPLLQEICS

The target in test [15] is Estrogen receptor (Homo sapiens) (UniProt P03372). Put plainly: ATG_ERa_TRANS: Attagene TRANS-FACTORIAL HepG2 Assay for human Estrogen Receptor alpha (ERa) (AID 2282970; active = hit-call score of the fitted dose curve at least 0.9, where 1 is the maximum). The note with it: HepG2 Attagene TRANS ERa GAL4 reporter, mRNA. The procedure, abridged: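 Cells: HepG2, transiently transfected. Construct: GAL4-UAS reporter units regulated by exogenous NR-Gal4 chimeras. Time: 24 h. Detection: reporter mRNA by RT-PCR, capillary electrophoresis, fluorescence. Baseline: DMSO, upward fitting.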
Chain of Estrogen receptor (Homo sapiens) (P03372 whole entry, looked up, the tested form may be a part): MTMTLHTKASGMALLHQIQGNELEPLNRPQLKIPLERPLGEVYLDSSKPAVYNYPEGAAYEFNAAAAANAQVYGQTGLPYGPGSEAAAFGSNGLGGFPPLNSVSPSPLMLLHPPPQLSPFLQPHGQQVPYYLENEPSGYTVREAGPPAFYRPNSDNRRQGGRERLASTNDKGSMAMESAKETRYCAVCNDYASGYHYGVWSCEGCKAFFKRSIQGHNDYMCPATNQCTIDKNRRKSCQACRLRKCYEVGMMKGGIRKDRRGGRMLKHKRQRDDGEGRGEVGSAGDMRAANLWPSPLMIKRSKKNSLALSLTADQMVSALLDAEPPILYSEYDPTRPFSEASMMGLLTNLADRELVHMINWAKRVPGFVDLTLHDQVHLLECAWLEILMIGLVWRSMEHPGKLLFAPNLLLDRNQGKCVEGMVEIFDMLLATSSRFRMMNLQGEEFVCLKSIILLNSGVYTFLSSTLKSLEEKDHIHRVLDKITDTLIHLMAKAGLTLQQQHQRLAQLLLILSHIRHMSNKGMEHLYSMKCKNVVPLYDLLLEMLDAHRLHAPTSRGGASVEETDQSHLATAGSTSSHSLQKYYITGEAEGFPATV

The target of test [16] is X-box-binding protein 1 (Homo sapiens) (UniProt P17861). The experiment in a line: ATG_Xbp1_CIS: Attagene CIS-FACTORIAL HepG2 Assay for human X-box Binding Protein 1 (XBP1) (AID 2282972). The following applies: HepG2 XBP1 cis-element reporter, Attagene multiplex; actives raise or lower the signal. The procedure, abridged: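 After a 24-hour chemical exposure of HepG2 cells carrying cis-regulated reporters, reporter mRNA levels are assessed. Quantification uses RT-PCR, 6-FAM labelling and capillary electrophoresis. Gain- or loss-of-signal is fitted against DMSO.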
Chain of X-box-binding protein 1 (Homo sapiens) (P17861 whole entry, looked up): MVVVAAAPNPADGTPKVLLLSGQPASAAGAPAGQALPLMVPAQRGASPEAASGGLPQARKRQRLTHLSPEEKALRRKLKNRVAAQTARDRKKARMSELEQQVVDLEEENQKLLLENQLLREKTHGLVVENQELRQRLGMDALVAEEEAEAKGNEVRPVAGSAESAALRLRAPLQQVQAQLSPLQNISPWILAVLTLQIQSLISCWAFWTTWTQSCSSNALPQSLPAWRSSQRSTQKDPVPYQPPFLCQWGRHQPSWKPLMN

Test [17] can be described thus: ATG_M_19_TRANS: Attagene TRANS-FACTORIAL HepG2 Assay for M19 Transcription Factor (Internal Marker) (AID 2282974; active = hit-call score of the fitted dose curve at least 0.9, where 1 is the maximum). The following applies: HepG2 Attagene TRANS-FACTORIAL M19 internal marker reporter. The procedure, abridged: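 Reporter mRNA induction was measured in transfected HepG2 cells 24 h after dosing. Endpoint fitted upward relative to DMSO and serves as a background control within the multiplexed TRANS panel.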

Test [18] has as its target Steroid hormone receptor ERR1 (Homo sapiens) (UniProt P11474). Put plainly: ATG_ERRa_TRANS: Attagene TRANS-FACTORIAL HepG2 Assay for human Estrogen-Related Receptor alpha (ERRa) (AID 2282971; active = hit-call score of the fitted dose curve at least 0.9, where 1 is the maximum). The note with it: HepG2 Attagene TRANS reporter, ERRa transactivation. The procedure, abridged: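 Reporter transcripts from ERRa-Gal4 chimera activity measured in transiently transfected human HepG2 cells 24 hours after dosing, using RT-PCR with 6-FAM primer extension, HpaI digestion and capillary electrophoresis; DMSO is baseline.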

The results in this text go back to PubChem BioAssay (EPA / NIEHS).

Molecules are shown by their SMILES. Inconclusive results are not listed. Active and inactive are the calls of the source. Rule for the calls, unless noted: active = hit-call score of the fitted dose curve at least 0.9, where 1 is the maximum; inactive = score below 0.9.

Chain of Signal transducer and activator of transcription 3 (Homo sapiens) (P40763 whole entry, looked up): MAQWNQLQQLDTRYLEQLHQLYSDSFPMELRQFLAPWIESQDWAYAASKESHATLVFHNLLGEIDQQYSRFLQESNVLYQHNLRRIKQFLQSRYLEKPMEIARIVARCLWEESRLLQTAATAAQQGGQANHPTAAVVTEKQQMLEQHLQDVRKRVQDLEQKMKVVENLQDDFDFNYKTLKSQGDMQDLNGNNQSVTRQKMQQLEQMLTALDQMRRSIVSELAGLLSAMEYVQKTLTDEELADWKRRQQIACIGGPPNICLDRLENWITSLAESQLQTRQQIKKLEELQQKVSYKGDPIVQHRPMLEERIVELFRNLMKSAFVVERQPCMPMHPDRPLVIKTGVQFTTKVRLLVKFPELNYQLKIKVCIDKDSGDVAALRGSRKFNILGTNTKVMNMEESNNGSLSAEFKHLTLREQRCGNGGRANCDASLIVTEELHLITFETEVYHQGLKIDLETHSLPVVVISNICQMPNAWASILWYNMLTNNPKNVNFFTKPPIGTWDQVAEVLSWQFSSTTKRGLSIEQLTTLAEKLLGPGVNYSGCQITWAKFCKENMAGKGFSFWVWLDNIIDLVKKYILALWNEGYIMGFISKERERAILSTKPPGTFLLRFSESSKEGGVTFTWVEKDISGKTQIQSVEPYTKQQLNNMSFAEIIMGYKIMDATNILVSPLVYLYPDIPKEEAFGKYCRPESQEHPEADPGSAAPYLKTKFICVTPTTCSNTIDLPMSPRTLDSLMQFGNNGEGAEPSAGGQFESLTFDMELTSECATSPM
Chain of Steroid hormone receptor ERR1 (Homo sapiens) (P11474 whole entry, looked up, the tested form may be a part): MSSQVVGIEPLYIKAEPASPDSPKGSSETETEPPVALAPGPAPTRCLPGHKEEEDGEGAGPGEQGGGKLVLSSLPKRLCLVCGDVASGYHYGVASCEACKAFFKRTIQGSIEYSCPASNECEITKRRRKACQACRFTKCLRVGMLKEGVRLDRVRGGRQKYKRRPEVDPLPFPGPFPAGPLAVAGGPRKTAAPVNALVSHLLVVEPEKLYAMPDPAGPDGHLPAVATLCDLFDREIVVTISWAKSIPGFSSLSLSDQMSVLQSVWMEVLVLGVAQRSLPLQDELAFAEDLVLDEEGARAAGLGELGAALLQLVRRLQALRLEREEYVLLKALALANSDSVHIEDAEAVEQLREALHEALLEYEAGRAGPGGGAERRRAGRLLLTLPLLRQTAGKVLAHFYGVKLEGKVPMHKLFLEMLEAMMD

The term AC50 denotes the midpoint of the concentration-response curve, whichever way the signal moves. Take `CCCCN(CCCC)SN(C)C(=O)Oc1cccc2c1OC(C)(C)C2`: the outcome in [1], in test [3], in [4], in [5], in test [6] and in [7] was inactive. The molecule was called inactive in test [8], in test [9], in test [10], in [11], in test [12] and in [13]. Moreover, the call in [14], in [16] and in test [17] was inactive. The concentration at half-maximal activity (AC50) in test [2] was 8.93 µM (active); in test [15] it was 75.5 µM (active).

For the molecule `CC(Cl)(Cl)C(=O)O`, the result in [1], in test [2], in [3], in test [4], in test [6] and in [7] was inactive. For the same molecule, the molecule was classed as inactive in [8], in [9], in [10], in test [11], in test [12] and in [13]. In addition, the molecule was called inactive in test [15] and in test [16].

`O=[N+]([O-])c1ccccc1`: the result in test [1], in test [2], in test [3], in [4], in test [5] and in test [6] was inactive. For the same molecule, the result in test [7], in test [8], in test [9], in [10], in test [11] and in test [12] was inactive. Further, the outcome in test [16] was inactive. The concentration at half-maximal activity (AC50) in test [15] was 19.8 µM (active).

As to `N#Cc1ccc(O)cc1`, the outcome in [1], in test [2], in test [3], in test [4], in [5] and in test [6] was inactive. The call in test [7], in test [8], in [9], in [10], in test [11] and in test [12] was inactive. The molecule was called inactive in test [13], in test [14], in [15], in [16] and in test [17].

On to `Cn1[nH]nnc1=S`, for which the outcome in [1], in [2], in [3], in test [4], in test [5] and in test [6] was inactive. Besides, the outcome in test [7], in test [8], in test [9], in test [10], in [11] and in test [12] was inactive. Besides, the molecule was called inactive in [13], in test [16] and in test [17].

For `CCOC(=O)c1ccccc1C(=O)OCC`, the result in [1], in test [2], in [3], in [4], in test [5] and in test [6] was inactive. Further, the molecule was classed as inactive in [7], in test [8], in test [9], in test [10], in [11] and in [12]. Further, the molecule was classed as inactive in test [13], in [15], in test [18] and in test [16].
